Screening results deposited in PubChem by National Center for Advancing Translational Sciences (NCATS).
An excerpt weighted towards active compounds, which were near 19% of everything screened.
DT40 TDP1 no CPT: qHTS for Inhibitors of human tyrosyl-DNA phosphodiesterase 1 (TDP1): qHTS in cells in absence of CPT. DT40 Tdp1-/- hTDP1 cells, no CPT, ATP luminescence, 48 h. Potency, µM (titrated, usually from 46.2 µM), without a hit: top-dose activity change, negative = growth inhibition, usual class: inhibitors. 15% of 420,000 active; also: potency is read from the fitted curve at half-maximal effect; % is scaled to controls: 0 for no effect and ±100 for the full control effect; nearly all actives have a fitted effect of over 55% in size
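Readout: luminescence from CellTiter-Glo after 30 min in the dark at RT. Cells: DT40 Tdp1-/- with stable hTDP1, 400/well. Exposure: compounds alone, ≥48 hr, 37 °C.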
TGFb inhibitor: inhibitors of TGF-b signaling | Potency, µM (doses to about 46.1 µM), for inactives: at the top dose activity, negative = inhibition, actives largely listed as inhibitors | HepG2 CAGA-GFP TGF-b/SMAD3 reporter, GFP fluorescence, 18 h; TGF-beta stimulated, 500 pg/mL final | 1.2% of 410,000 active; also: potency is read from the fitted curve at half-maximal effect; % is scaled to controls: 0 for no effect and ±100 for the full control effect; nearly all actives have a fitted effect of over 65% in size
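Smad-responsive CAGA-GFP expression was quantified in HEPG2 cells exposed to compounds and 500 pg/mL final TGF-beta for 18 h at 37 degrees C; unstimulated wells defined full inhibition.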
IL-1B inflam inh: inflammasome signaling inhibition, IL-1 beta readout | activity change, % at 57.5 µM | AID 743279 | THP-1 LPS/ATP IL-1B secretion, AlphaLISA, 16 h; hits give low values | 4.7% of 360,000 active; in the data active = activity change below about -50%; inconclusive = mostly about -30% to -49%; also: % is scaled to controls: 0 for no effect and ±100 for the full control effect
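Secreted IL-1B measured by AlphaLISA bead assay after 16 h compound exposure of THP-1 cells; compounds (final up to 57.5 uM) added 1 h before LPS (250 ng/mL) and ATP (1.25 mM) stimulation; lower signal means less secretion.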
HepG2 tox: HepG2 cytotoxicity, counter-screen for TGF-b inhibitors. Potency, µM (series often up to 46.1 µM), for inactives: top-dose activity change, negative = cytotoxicity, actives largely listed as cytotoxic. HepG2 CAGA-GFP viability, ATP luminescence, 18 h. 0.76% of 410,000 active; also: potency is read from the fitted curve at half-maximal effect
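CellTiter-Glo luminescence gave cytotoxicity after 18 hours at 37 degrees C. The cells were HepG2 CAGA-GFP in 1% FBS DMEM, stimulated with 500 pg/mL TGF-beta after compound addition. %Activity was normalised to no-cell wells (complete cell-killing) and DMSO (no toxicity), and curves were fitted and classified.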
DT40 TDP1 CPT: growth inhibition of DT40 Tdp1-/-;hTDP1 cells with camptothecin (screen for TDP1 inhibitors). AID 686979. Potency, µM (titrated, usually from 46.2 µM), without a hit: at the highest dose activity change, negative = growth inhibition, most hits filed as inhibitors. 12% of 420,000 active. chicken DT40 Tdp1-/-;hTDP1 cells + 20 nM CPT, ATP luminescence, 48 h; also: potency is read from the fitted curve at half-maximal effect; % is scaled to controls: 0 for no effect and ±100 for the full control effect; nearly all actives have a fitted effect of over 55% in size
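Cell growth measured by CellTiter-Glo luminescence after a minimum 48 h, 37 C compound exposure with 20 nM CPT in Tdp1-knockout DT40 cells stably expressing hTDP1, seeded 400/well; qHTS titration format.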
S-ASM inh: blocks human secretory acid sphingomyelinase; placental ASM, HMU-PC fluorogenic substrate, 60 min; Potency, µM (highest dose often 57.5 µM), without a hit: top-dose activity change, negative = inhibition, actives largely listed as inhibitors; 0.006% of 340,000 active; also: potency is read from the fitted curve at half-maximal effect
Target sequence (P17405 47-631 limits assumed): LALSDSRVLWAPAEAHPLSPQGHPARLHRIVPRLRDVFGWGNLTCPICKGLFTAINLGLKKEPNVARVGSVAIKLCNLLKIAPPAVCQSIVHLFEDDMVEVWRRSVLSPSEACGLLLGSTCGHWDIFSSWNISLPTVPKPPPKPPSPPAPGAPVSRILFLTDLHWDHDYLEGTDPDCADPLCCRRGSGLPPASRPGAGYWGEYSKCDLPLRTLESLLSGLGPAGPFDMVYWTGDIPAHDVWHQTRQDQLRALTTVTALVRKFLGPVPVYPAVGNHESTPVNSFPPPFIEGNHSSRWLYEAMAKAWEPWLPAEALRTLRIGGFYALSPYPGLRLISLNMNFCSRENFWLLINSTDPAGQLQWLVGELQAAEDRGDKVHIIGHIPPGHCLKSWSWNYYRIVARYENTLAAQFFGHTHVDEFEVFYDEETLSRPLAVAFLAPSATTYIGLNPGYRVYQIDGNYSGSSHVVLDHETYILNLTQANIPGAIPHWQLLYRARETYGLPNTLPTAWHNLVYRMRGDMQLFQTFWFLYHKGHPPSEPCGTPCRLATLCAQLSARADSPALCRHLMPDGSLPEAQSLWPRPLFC
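Fluorogenic HMU-PC substrate (9 uM final) is turned over by placental ASM in 60 min at 37 C after a 10 min compound preincubation. Reaction ended by alkaline stop (pH 10), with fluorescence read at 386/447 nm.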
* marks the source's active call; other numbers are inactive results; i = inactive; ? = inconclusive; . = not tested or not shown. Unless noted, calls follow the shape of the dose curve; as a rule, active = well fitted curve in the direction sought with a large enough effect; inconclusive = small, poorly fitted or top-dose-only effect, or another doubt; inactive = no such curve, though single readings can be large; an effect the other way counts as inactive or inconclusive.

SMILES | DT40 TDP1 no CPT | TGFb inhibitor | IL-1B inflam inh | HepG2 tox | DT40 TDP1 CPT | S-ASM inh
COc1cc(-c2noc(CCC(=O)Nc3cc(C)ccc3C)n2)cc(OC)c1OC | 12µM* | ? | . | -5% | 18µM* | .
O=C(c1cccc(F)c1)N1CCN(C(=O)c2cc(-c3ccc(Cl)cc3Cl)on2)CC1 | 18µM* | ? | . | -38% | ? | -1%
COc1ccc(C(=O)C2CCCN(Cc3ccc4c(c3)OCCO4)C2)cc1F (stereo not given) | -21% | -28% | -5 | -14% | ? | -2%
Cc1ccc(OCc2nc(-c3ccc(C(=O)N4CCN(c5ccc(Cl)cc5)CC4)cc3)oc2C)cc1 | ? | ? | . | -9% | ? | .
CCOC(=O)c1c(C)[nH]c(CCC(=O)NCc2ccc(OC)cc2OC)c1C | 16µM* | -34% | . | -18% | ? | .
O=C(Nc1cccc(/C=C/c2ccccn2)c1)c1cc(Cl)ccn1 | ? | 1% | 41 | 6% | ? | -1%
COc1cccc(CNC(=O)C(Cc2ccccc2)n2cccc2)c1 (stereo not given) | ? | -13% | ? | -4% | ? | -2%
CC1=C(C(=O)N2CCCCC2)C(c2ccc(Cl)cc2)n2c(nc3ccccc32)N1 (stereo not given) | ? | -13% | . | 15% | ? | .
O=C(NCc1cccc(C(F)(F)F)c1)C1CC(c2ccc(C(F)(F)F)cc2)=NO1 (stereo not given) | ? | -15% | -2 | -31% | -13% | -2%
CCN(CCCNC(=O)C1CCC(=O)N1Cc1ccc(C)cc1)c1cccc(C)c1 (stereo not given) | 23µM* | 14% | -4 | -28% | 13µM* | -1%
COc1ccc(NC(=O)c2cc(-c3ccccc3O)n[nH]2)cc1Cl | ? | -13% | -9 | -2% | -15% | 1%
O=C(CSCc1cccc(CSCC(=O)Nc2ccc3ccccc3c2)n1)Nc1ccc2ccccc2c1 | 15µM* | ? | -26 | -35% | ? | -8%
CCn1cnc2c1c(=O)n(CC(=O)NCC(C)C)c(=O)n2Cc1ccccc1 | 18% | -9% | 16 | 3% | 8% | 1%
O=C(COC(=O)/C=C/c1cccc(F)c1)NC1CCCCCC1 | -2% | ? | 11 | -5% | -2% | 0%
c1ccc2c(CCNc3ncnc4nc[nH]c34)c[nH]c2c1 | 12µM* | -17% | 73 | 25% | 6.5µM* | 3%
CC(=O)Oc1ccc(N(C(C)=O)S(=O)(=O)c2ccccc2)c2ccccc12 | ? | -27% | 122 | -37% | 21µM* | .
COCCCNC(=O)Cn1c(=O)n(-c2cccc(C)c2)c(=O)c2c3c(sc21)CN(C(C)=O)CC3 | 9% | 18% | . | 2% | 10% | .
Cn1c(=O)c(C(=O)CCl)c(N)n(CC2CC2)c1=O | 18µM* | 5% | ? | -8% | 23µM* | 5%
Cc1nnc(N/N=C/c2c[nH]c3ccccc23)[nH]c1=O | 1% | -5% | 0 | -23% | ? | 0%
COc1ccc(/C=N/NC(=O)c2cc(-c3cccn3C)n[nH]2)cc1OC | 18µM* | -20% | ? | -49% | ? | 0%
O=C(Cn1cc([N+](=O)[O-])ccc1=O)N1CCCc2ccccc21 | 2% | 4% | -8 | -2% | 4% | 0%
O=C(COC(=O)c1ccc([N+](=O)[O-])o1)NC1CCCCC1 | 0.0082µM* | ? | 27 | -43% | 0.0082µM* | -1%
